Measured values from PubChem BioAssay (EPA / NIEHS).
Inconclusive results are not listed. Active and inactive are the calls of the source. How the source made its calls: active means hit-call score of the fitted dose curve at least 0.9, where 1 is the maximum; inconclusive means response in the unintended direction; inactive means score below 0.9.

Experiments:
[1] = biological target: human Peroxisome Proliferator-activated Receptor delta (PPARd), PPARD (gene 5467) (UniProt Q03181); experiment: ATG_PPARd_TRANS: Attagene TRANS-FACTORIAL HepG2 Assay for human Peroxisome Proliferator-activated Receptor delta (PPARd) (AID 2283002)
Procedure, shortened: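 Transient HepG2 transfection (multiple GAL4-UAS RTUs, chimeric receptor-Gal4); 24 h dosing; total RNA → oligo(dT) RT → PCR → 6-FAM primer extension → HpaI cut → CE. Positive direction vs DMSO.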

[2] = biological target: Peroxisome proliferator-activated receptor gamma (Homo sapiens) (UniProt P37231); experiment: ATG_PPARg_TRANS: Attagene TRANS-FACTORIAL HepG2 Assay for human Peroxisome Proliferator-activated Receptor-gamma (PPARg) (AID 2283007)
Procedure, shortened: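 A TRANS-format multiplexed reporter assay measures activity of an exogenous chimeric NR-Gal4 protein in HepG2 cells. After 24 h of chemical exposure, reporter transcripts are amplified, fluorescently labelled and sized by capillary electrophoresis, with gain of signal scored against DMSO.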

[3] = biological target: Nuclear receptor subfamily 1 group I member 2 (Homo sapiens) (UniProt O75469); experiment: ATG_PXR_TRANS: Attagene TRANS-FACTORIAL HepG2 Assay for human Pregnane X Receptor (PXR) (AID 2283008)
Procedure, shortened: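 Fluorescence intensity of FAM-labelled, HpaI-digested reporter amplicons, separated by capillary electrophoresis, quantifies induction. HepG2 cells with PXR-Gal4 trans-reporter system were exposed 24 h; DMSO defines baseline.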

[4] = biological target: human RAR-related Orphan Receptor beta (RORb), RORB (gene 6096) (UniProt Q92753); experiment: ATG_RORb_TRANS: Attagene TRANS-FACTORIAL HepG2 Assay for human RAR-related Orphan Receptor beta (RORb) (AID 2283010)
Procedure, shortened: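 HepG2 cells were transiently transfected with multiplexed GAL4-UAS reporter units expressing chimeric nuclear receptor–GAL4 proteins, then dosed for 24 h. Reporter mRNA was quantified by RT-PCR with fluorescent labelling and capillary electrophoresis; gain of signal was fitted relative to DMSO.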

[5] = biological target: human RAR-related Orphan Receptor gamma (RORg), RORC (gene 6097) (UniProt P51449); experiment: ATG_RORg_TRANS: Attagene TRANS-FACTORIAL HepG2 Assay for human RAR-related Orphan Receptor gamma (RORg) (AID 2283011)
Procedure, shortened: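 Readout: reporter transcript induction (RT-PCR, fluorescent primer extension, capillary electrophoresis) after 24 h compound exposure of transiently transfected HepG2 cells carrying a RORg-Gal4 chimera and GAL4-UAS reporters; DMSO served as baseline, with increasing signal fitted.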

[6] = biological target: Retinoic acid receptor RXR-alpha (Homo sapiens) (UniProt P19793); experiment: ATG_RXRa_TRANS: Attagene TRANS-FACTORIAL HepG2 Assay for human Retinoid X Receptor alpha (RXRa) (AID 2283012)
Procedure, shortened: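 HepG2 cells transiently transfected with multiplexed GAL4-UAS reporter units and chimeric NR-GAL4 fusions, dosed 24 h. Reporter mRNA measured by RT-PCR, FAM labelling, HpaI digestion and capillary electrophoresis; gain-of-signal fitted relative to DMSO baseline.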

[7] = biological target: human Retinoid X Receptor beta (RXRb), RXRB (gene 6257) (UniProt P28702); experiment: ATG_RXRb_TRANS: Attagene TRANS-FACTORIAL HepG2 Assay for human Retinoid X Receptor beta (RXRb) (AID 2283013)
Procedure, shortened: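 HepG2 cells transiently transfected with multiplexed reporter units driven by GAL4-UAS and exogenous chimeric NR-Gal4 proteins; treated 24 h. Reporter mRNA measured by RT-PCR, 6-FAM labelling and capillary electrophoresis; gain-of-signal fitted versus DMSO baseline.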

[8] = biological target: human Peroxisome Proliferator-activated Receptor alpha (PPARa), PPARA (gene 5465) (UniProt Q07869); experiment: ATG_PPARa_TRANS: Attagene TRANS-FACTORIAL HepG2 Assay for human Peroxisome Proliferator-activated Receptor alpha (PPARa) (AID 2283001)
Procedure, shortened: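 Reporter transcripts from GAL4-UAS units in transfected HepG2 were quantified 24 h after dosing. Detection used reverse transcription, PCR, fluorescent primer extension and capillary electrophoresis, with DMSO as baseline.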

[9] = biological target: human Thyroid Receptor alpha (THRa1), THRA (gene 7067) (UniProt P10827); experiment: ATG_THRa1_TRANS: Attagene TRANS-FACTORIAL HepG2 Assay for human Thyroid Receptor alpha (THRa1) (AID 2283014)
Procedure, shortened: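 HepG2 cells transiently transfected with multiplexed GAL4-UAS reporter units for exogenous chimeric THRa1-Gal4; reporter mRNA measured 24 h after dosing by RT-PCR, 6-FAM labelling, HpaI digestion and capillary electrophoresis. Gain-of-signal fitted versus DMSO baseline.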

[10] = biological target: human Retinoic Acid Receptor gamma (RARg), RARG (gene 5916) (UniProt P13631); experiment: ATG_RARg_TRANS: Attagene TRANS-FACTORIAL HepG2 Assay for human Retinoic Acid Receptor gamma (RARg) (AID 2283009)
Procedure, shortened: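 HepG2 cells transiently transfected with multiplexed reporter units expressing chimeric RARg-GAL4 and GAL4-UAS-driven reporters; 24 h compound exposure. Reporter mRNA quantified by RT-PCR with fluorescent labelling and capillary electrophoresis; gain-of-signal fitted relative to DMSO baseline.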

[11] = biological target: human Retinoic Acid Receptor beta (RARb), RARB (gene 5915) (UniProt P10826); experiment: ATG_RARb_TRANS: Attagene TRANS-FACTORIAL HepG2 Assay for human Retinoic Acid Receptor beta (AID 2283004)
Procedure, shortened: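 HepG2 cells transiently transfected with multiplexed GAL4-UAS reporter units expressing chimeric NR–Gal4 fusions; 24 h compound exposure. Reporter mRNA quantified by RT-PCR, 6-FAM labelling, HpaI digestion and capillary electrophoresis; gain-of-signal fitted against DMSO baseline.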

[12] = biological target: Retinoic acid receptor alpha (Homo sapiens) (UniProt P10276); experiment: ATG_RARa_TRANS: Attagene TRANS-FACTORIAL HepG2 Assay for human Retinoic Acid Receptor alpha (RARa) (AID 2283005)
Procedure, shortened: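 Reporter transcripts, measured by RT-PCR with fluorescent labeling and capillary electrophoresis after 24 h dosing, reflect activity of an exogenous human RARa–GAL4 fusion in transiently transfected HepG2. Fitted for increase relative to DMSO.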

Measured: AC50

Sequence of Retinoic acid receptor RXR-alpha (Homo sapiens) (P19793 whole entry, looked up, the tested form may be a part): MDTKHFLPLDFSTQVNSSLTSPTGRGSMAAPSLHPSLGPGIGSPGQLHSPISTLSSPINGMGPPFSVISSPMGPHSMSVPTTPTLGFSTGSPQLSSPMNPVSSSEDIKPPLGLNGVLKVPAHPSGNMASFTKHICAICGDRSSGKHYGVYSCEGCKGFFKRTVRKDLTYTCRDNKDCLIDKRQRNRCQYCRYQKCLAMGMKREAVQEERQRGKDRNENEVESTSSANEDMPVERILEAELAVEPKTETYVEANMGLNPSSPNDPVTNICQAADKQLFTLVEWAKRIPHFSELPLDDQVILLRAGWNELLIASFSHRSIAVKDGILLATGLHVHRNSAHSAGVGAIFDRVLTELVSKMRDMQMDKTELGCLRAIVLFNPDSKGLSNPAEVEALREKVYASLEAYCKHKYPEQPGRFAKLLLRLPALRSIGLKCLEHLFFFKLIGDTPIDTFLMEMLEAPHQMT
Sequence of human RAR-related Orphan Receptor gamma (RORg), RORC (gene 6097) (P51449 whole entry, looked up, the tested form may be a part): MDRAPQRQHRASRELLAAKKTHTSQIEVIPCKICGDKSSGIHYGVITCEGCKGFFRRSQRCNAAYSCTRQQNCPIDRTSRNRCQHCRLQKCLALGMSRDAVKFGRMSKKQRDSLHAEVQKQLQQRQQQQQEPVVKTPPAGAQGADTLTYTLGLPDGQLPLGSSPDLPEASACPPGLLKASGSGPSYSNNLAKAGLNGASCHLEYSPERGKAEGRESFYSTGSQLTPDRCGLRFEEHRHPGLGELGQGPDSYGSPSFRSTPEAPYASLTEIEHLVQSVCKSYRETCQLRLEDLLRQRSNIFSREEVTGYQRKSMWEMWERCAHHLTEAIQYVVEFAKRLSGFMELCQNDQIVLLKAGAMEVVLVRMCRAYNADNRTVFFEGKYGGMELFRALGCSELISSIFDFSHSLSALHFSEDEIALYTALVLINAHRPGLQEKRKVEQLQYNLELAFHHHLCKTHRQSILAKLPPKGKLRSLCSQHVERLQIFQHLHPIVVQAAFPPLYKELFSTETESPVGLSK
Sequence of human Retinoic Acid Receptor gamma (RARg), RARG (gene 5916) (P13631 whole entry, looked up, the tested form may be a part): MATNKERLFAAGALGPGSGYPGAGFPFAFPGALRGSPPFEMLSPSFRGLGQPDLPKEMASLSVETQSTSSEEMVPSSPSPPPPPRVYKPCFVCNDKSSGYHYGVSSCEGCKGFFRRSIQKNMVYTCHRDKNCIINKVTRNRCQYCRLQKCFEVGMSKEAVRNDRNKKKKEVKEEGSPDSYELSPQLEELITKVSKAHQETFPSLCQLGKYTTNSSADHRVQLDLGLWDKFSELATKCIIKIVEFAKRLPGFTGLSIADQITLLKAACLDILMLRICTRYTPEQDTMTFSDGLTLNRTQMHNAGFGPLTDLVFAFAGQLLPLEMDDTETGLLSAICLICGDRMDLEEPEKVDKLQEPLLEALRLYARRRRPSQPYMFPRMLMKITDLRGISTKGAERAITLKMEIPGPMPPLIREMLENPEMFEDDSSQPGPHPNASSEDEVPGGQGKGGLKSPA
Sequence of human Peroxisome Proliferator-activated Receptor delta (PPARd), PPARD (gene 5467) (Q03181 whole entry, looked up, the tested form may be a part): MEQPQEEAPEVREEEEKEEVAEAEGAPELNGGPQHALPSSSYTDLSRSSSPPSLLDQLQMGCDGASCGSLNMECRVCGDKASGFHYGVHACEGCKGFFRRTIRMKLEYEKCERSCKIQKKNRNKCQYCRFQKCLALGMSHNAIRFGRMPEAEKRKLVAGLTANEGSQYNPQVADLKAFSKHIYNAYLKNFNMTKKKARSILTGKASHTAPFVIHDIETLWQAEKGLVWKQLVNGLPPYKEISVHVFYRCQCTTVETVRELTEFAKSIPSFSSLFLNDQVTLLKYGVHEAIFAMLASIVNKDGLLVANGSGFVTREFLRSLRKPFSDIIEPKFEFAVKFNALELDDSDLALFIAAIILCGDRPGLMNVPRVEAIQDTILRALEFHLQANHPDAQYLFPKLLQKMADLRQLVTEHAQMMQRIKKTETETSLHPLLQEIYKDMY
Sequence of human Thyroid Receptor alpha (THRa1), THRA (gene 7067) (P10827 whole entry, looked up, the tested form may be a part): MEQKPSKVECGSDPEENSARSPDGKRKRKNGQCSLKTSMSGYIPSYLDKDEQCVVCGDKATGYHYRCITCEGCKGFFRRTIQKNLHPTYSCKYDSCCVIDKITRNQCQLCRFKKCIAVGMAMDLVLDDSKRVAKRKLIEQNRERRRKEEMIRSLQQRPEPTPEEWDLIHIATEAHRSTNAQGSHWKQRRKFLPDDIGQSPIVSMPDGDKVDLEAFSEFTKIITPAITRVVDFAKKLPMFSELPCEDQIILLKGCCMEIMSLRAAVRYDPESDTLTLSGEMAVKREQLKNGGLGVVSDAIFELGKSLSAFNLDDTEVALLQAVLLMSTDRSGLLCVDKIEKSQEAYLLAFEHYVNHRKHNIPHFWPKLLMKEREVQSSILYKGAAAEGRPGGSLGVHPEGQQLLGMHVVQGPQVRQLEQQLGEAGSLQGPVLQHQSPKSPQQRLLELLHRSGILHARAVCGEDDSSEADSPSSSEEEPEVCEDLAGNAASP
Sequence of human Retinoid X Receptor beta (RXRb), RXRB (gene 6257) (P28702 whole entry, looked up, the tested form may be a part): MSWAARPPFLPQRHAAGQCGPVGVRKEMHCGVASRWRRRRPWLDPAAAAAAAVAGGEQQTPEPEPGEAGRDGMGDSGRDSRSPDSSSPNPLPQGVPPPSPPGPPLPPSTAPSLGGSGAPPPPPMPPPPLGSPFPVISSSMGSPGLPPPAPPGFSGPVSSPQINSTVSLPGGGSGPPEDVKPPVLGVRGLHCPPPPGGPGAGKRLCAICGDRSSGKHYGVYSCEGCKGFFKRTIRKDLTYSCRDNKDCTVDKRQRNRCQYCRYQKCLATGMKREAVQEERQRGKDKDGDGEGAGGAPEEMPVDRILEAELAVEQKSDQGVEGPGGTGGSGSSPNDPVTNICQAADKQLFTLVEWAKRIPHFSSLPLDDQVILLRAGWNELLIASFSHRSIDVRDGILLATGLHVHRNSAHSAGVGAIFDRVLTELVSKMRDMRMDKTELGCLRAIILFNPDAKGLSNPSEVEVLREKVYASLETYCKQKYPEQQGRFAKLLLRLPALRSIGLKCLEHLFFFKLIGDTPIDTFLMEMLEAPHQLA
Sequence of human RAR-related Orphan Receptor beta (RORb), RORB (gene 6096) (Q92753 whole entry, looked up, the tested form may be a part): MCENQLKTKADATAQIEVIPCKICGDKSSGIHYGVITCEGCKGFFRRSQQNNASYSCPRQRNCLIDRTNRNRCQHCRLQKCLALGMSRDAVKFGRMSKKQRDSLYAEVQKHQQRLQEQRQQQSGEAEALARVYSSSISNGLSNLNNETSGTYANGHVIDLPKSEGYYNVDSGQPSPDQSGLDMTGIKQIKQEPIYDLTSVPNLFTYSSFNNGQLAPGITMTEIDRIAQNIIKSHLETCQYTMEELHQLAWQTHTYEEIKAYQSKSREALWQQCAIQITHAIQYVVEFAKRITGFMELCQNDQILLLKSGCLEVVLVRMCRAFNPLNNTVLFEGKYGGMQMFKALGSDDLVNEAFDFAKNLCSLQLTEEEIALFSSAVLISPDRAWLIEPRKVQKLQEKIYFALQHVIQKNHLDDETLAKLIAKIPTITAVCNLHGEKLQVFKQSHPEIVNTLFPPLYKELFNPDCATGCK
Sequence of human Retinoic Acid Receptor beta (RARb), RARB (gene 5915) (P10826 whole entry, looked up, the tested form may be a part): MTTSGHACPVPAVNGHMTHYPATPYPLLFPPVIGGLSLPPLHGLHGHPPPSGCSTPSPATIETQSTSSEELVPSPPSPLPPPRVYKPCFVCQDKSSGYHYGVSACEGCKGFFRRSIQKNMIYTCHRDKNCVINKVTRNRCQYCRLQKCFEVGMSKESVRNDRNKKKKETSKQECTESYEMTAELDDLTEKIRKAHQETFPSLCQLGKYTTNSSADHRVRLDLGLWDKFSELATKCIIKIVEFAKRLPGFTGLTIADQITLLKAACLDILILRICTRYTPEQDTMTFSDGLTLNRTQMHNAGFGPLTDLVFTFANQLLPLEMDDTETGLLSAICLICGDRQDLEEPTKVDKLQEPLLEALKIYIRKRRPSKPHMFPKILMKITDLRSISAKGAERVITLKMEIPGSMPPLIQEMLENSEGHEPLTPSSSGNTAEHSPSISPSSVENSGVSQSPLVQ
Sequence of Peroxisome proliferator-activated receptor gamma (Homo sapiens) (P37231 whole entry, looked up, the tested form may be a part): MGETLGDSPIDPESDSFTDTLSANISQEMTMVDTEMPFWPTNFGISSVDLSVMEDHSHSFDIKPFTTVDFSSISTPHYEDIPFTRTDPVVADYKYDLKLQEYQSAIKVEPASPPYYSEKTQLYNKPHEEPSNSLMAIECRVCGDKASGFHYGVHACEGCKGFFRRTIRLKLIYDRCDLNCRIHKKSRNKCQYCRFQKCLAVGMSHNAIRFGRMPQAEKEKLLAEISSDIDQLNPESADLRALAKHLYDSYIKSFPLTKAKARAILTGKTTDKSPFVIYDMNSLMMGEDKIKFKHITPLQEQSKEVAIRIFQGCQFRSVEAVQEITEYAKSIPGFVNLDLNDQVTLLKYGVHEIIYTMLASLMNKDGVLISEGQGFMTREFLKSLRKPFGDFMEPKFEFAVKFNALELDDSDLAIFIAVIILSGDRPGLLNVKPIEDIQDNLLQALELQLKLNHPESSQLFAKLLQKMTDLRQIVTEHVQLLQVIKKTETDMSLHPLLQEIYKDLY
Sequence of Retinoic acid receptor alpha (Homo sapiens) (P10276 whole entry, looked up, the tested form may be a part): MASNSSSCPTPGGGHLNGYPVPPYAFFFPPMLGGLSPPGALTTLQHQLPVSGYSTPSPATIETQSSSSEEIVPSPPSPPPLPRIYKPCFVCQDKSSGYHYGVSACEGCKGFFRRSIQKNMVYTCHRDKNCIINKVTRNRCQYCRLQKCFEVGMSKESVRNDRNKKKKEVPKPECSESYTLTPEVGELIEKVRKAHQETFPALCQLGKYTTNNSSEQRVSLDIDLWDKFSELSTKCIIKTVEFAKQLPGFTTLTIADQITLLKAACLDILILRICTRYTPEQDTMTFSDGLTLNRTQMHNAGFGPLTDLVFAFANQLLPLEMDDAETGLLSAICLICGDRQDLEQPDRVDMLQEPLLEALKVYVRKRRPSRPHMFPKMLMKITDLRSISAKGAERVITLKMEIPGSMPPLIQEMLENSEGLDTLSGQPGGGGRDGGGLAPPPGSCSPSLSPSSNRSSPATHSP

CC(O)CNCC(C)O (configuration not stated)
inactive: [1] | [2] | [3] | [4] | [5] | [6] | [7]

NC(=O)c1cnccn1
inactive: [8] | [3] | [6]

CCCC[N+](C)(CCCC)CCCC
inactive: [8] | [4] | [5] | [6] | [7]

CCOC(=O)CC(C)C
inactive: [1] | [2] | [3] | [5] | [6] | [9]

C=C/C(C)=C/C/C=C(\C)CCC=C(C)C
inactive: [1] | [7]
active: [3] 6.85 µM

O=c1cc(-c2ccc(O)cc2)oc2cc(O)cc(O)c12
inactive: [1] | [10] | [6]
active: [2] 18.2 µM

CCCCCCCOC(C)=O
inactive: [1] | [2] | [3] | [6] | [9]

CC(C)COC(=O)c1ccccc1O
inactive: [1] | [3] | [5] | [6] | [7] | [9]

CC(C)(O)C(=O)c1ccc(OCCO)cc1
inactive: [1] | [3] | [5] | [6]

O=[N+]([O-])c1cc(N(CCO)CCO)ccc1NCCO
inactive: [1] | [6] | [7]

CCC(C)(C)c1cc(O)c(C(C)(C)CC)cc1O
inactive: [1]
active: [3] 7.37 µM | [7] 59.9 µM

COc1ccc(N)c(C)c1
inactive: [1] | [3] | [6] | [7]
active: [9] 73.2 µM

CC(CO)(CO)[N+](=O)[O-]
inactive: [1] | [3] | [6] | [7]

CC/C=C\C#N
inactive: [1] | [2] | [3] | [9]

CCCCCCCC(=O)N(C)C
inactive: [1] | [3] | [10] | [6] | [9]

NC(=O)c1cccnc1
inactive: [1] | [2] | [5]

CC(=O)N(C)C
inactive: [1] | [3]

COc1ccc2[nH]cc(CCNC(C)=O)c2c1
inactive: [1] | [2] | [3] | [7]

CC(C)(O)CCc1ccccc1
inactive: [1] | [2] | [3] | [5] | [7]

FC(F)(F)c1ccc(Cl)c(Cl)c1
inactive: [1] | [6]

CCC(C)(C)C1CCC(OC)CC1 (configuration not stated)
active: [3] 8.16 µM
inactive: [1] | [2] | [7] | [9]

CC(=O)C1=C(C)[C@@H]2C[C@@]3(C1)[C@H](C)CC[C@H]3C2(C)C
inactive: [1]
active: [2] 100 µM | [3] 2.1 µM | [7] 21.4 µM

Cc1cc(N)n(-c2ccccc2)n1
inactive: [1] | [3] | [4] | [5] | [7] | [9]

C=CC(C)CCCC(C)(C)O (configuration not stated)
inactive: [1] | [5]

CCCCCC(=O)O[C@]1(C(C)=O)CC[C@H]2[C@@H]3CCC4=CC(=O)CC[C@]4(C)[C@H]3CC[C@@]21C
active: [2] 3.22 µM | [3] 0.313 µM
inactive: [1] | [6]

C1CCCNCC1
inactive: [1] | [5] | [9]

Brc1cc(Br)cc(Br)c1
inactive: [1] | [3] | [5] | [6] | [9]

CC(=O)OC/C=C(C)/C=C/C=C(C)/C=C/C1=C(C)CCCC1(C)C
inactive: [1] | [6]
active: [2] 27.3 µM | [3] 0.418 µM

Cc1cccc(O)c1
inactive: [1] | [3] | [5]

CCCCCCCCCCOC(=O)c1ccccc1C(=O)OCCCCCCCC
inactive: [1] | [2] | [3] | [9]

O=C(O)c1ccc(C(=O)O)c(C(=O)O)c1
inactive: [1] | [6] | [9]

O=C1CCC(=O)N1
inactive: [1] | [5] | [6] | [9]

CC(C)(C)c1cc(CCC(=O)OCCSCCOC(=O)CCc2cc(C(C)(C)C)c(O)c(C(C)(C)C)c2)cc(C(C)(C)C)c1O
active: [7] 33.9 µM
inactive: [1] | [3] | [5] | [6] | [9]

Cc1cccc(C)c1
inactive: [1] | [2] | [9]

Cc1cc(O)c(C)c(C)c1O
inactive: [1] | [4] | [5] | [6] | [7]
active: [3] 22 µM

CCCCCCCCOC(C)=O
inactive: [1] | [2] | [6] | [7]

O=C1OCc2ccccc21
inactive: [1] | [5]

CC(C)=CC(=O)O
inactive: [1] | [3] | [6]

CCCCN(CCCC)CCCCCCN(CCCC)CCCC
inactive: [2] | [4] | [9]

CCCO
inactive: [11] | [12] | [3] | [10] | [5]

Nc1ccn([C@H]2CC[C@@H](CO)O2)c(=O)n1
inactive: [2] | [3] | [5] | [9]

CC(=O)C1C(=O)C=C(C)OC1=O (configuration not stated)
inactive: [11] | [12] | [10] | [5] | [6] | [9]

CC1=CC(O)CC(C)(C)C1 (configuration not stated)
inactive: [2] | [3] | [6]

CCCc1ccc(N)cc1
inactive: [2] | [6]

NC(N)=S
inactive: [4] | [5] | [9]

CCC(C)(C)C1CCC(=O)CC1
active: [3] 15.3 µM
inactive: [11] | [12] | [2] | [10] | [5] | [6]

CC(=O)CCC(=O)O
inactive: [2] | [3] | [4] | [5] | [6]

CCOC(=O)CC1(C)OCC(C)O1 (configuration not stated)
inactive: [3] | [10] | [6] | [9]

O=C(O)c1ccccc1O
inactive: [12] | [2] | [3] | [5] | [6]

CC/C=C\CCCCO
inactive: [2] | [3] | [4] | [5] | [9]

CC1=CCC(C(C)C)=CC1
inactive: [6] | [7]

CC(C)OB(OC(C)C)OC(C)C
inactive: [3] | [4] | [5] | [9]

CCCCCCCCCCCCN1CCOCC1
inactive: [2] | [3] | [6] | [9]

O=C(O)c1cccc(Cl)n1
inactive: [11] | [3] | [6] | [7]

O=C(O)c1ccco1
inactive: [3] | [6] | [7]

CCC(CC)CO
inactive: [2] | [3] | [7] | [9]

CCCCC(CC)COCCO (configuration not stated)
active: [7] 100 µM
inactive: [3] | [4] | [6] | [9]

C=COCC1CCC(COC=C)CC1 (configuration not stated)
inactive: [2] | [3] | [4]

CC(C)C(=O)c1ccccc1
inactive: [11] | [12] | [3] | [10] | [7]

CC(C)COC(=O)c1ccccc1
inactive: [11] | [3] | [4] | [9]

CCC=C(C)C=O
active: [7] 26.6 µM
inactive: [2] | [3] | [4] | [5] | [9]

C=CCOCC(O)CO (configuration not stated)
inactive: [3] | [4] | [5] | [6]

CC(C)N(c1ccccc1)C(C)C
inactive: [3] | [5] | [9]

Cc1ccncc1
inactive: [3] | [6] | [9]

CCCCCCC(O)CCOC(C)=O (configuration not stated)
active: [3] 15.2 µM
inactive: [2] | [5]

CC(O)CN (configuration not stated)
inactive: [2] | [3] | [10]
